Assay outcomes (PubChem)
Shown are actives, neighbours in structure and some others; about 1.8% of the full set was active somewhere.
Pin1 inh – inhibitors of human Pin1; Potency, µM (highest dose often 115 µM), hits mostly inhibitors; Q13526; 390,000 tested, 0.009% active; Pin1 FP peptide displacement, HiFluor488, 10 min; active means well fitted inhibition curve with a large enough effect in the polarisation, with a control signal flat, not every such curve was filed as active; inconclusive means small, poorly fitted or top-dose-only effect, or effect the other way, or a change in a side signal; inactive means no such curve, though single readings can be large or run the other way; the % refers to the polarisation
Target sequence (Q13526 whole entry, looked up): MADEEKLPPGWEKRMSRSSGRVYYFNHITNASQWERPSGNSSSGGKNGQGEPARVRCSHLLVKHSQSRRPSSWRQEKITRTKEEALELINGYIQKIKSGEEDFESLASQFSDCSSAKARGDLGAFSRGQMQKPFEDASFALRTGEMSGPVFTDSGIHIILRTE
GLP-1R agonist – GLP-1 receptor (human) agonism | P43220 | HEK293 GLP-1R CRE-luciferase, luminescence, 4-6 h; cells express a hypersensitive GLP-1R form | Potency, µM (doses to about 45.6 µM), most hits filed as activators | 380,000 tested, 0.007% active | AID 624172
PGK inhibitor – blocks T. brucei phosphoglycerate kinase; P07378; PGK/GAPDH coupled, Kinase-Glo luminescence, 60 min; Potency, µM (titrated, usually from 57.5 µM), hits mostly inhibitors; 380,000 tested, 0.043% active; further: nearly all actives have a fitted effect of over 60% in size
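Recombinant glycosomal PGK reaction used 1,3-bisphosphoglycerate generated in-well by GAPDH (100nM final) in 100mM TEA pH 7.6, 5mM MgCl2, 0.01% Tween-20. After 60 minutes at room temperature, ATP was read by Kinase-Glo Plus luminescence end-point.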
Tb PFK inh – blocks T. brucei phosphofructokinase; T. brucei PFK, ADP-Glo luminescence; O15648; Potency, µM (titrated, usually from 57.5 µM), actives largely listed as inhibitors; 330,000 tested, 0.17% active; AID 485367; further: nearly all actives have a fitted effect of over 60% in size
Target sequence (O15648 whole entry, looked up): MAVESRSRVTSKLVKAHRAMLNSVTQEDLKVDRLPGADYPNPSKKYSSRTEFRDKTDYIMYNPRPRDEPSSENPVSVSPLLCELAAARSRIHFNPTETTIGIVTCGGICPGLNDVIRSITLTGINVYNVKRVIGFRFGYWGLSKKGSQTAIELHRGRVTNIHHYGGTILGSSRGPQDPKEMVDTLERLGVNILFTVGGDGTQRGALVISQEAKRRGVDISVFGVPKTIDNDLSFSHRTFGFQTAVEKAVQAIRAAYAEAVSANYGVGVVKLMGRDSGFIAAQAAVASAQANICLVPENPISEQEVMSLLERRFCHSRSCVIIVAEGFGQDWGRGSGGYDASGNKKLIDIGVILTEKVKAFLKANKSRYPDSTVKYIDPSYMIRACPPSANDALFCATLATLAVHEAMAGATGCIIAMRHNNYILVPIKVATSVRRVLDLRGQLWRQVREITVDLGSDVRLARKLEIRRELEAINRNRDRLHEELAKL
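Compounds were pin-transferred as a titration series up to 57 uM into substrate buffer (0.5 mM F6P, 0.1 mM ATP, pH 8.0), then 1.25 nM PFK was added and reactions ran 45 min before ADP-Glo detection.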
GLP1R cytotox – cytotoxicity counter-screen for GLP-1 receptor inverse agonists. AID 624418. 410,000 tested, 0.13% active. Potency, µM (titrated, usually from 38.3 µM), actives largely listed as inhibitors. HEK293 cAMP-luciferase reporter cells, luminescence, 24 h;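 further: loss of luciferase light is scored as toxicity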
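1536-well qHTS counterscreen of the MLSMR; 200 cells/uL, 12 h pre-incubation, 23 nL cpd, 24 h at 37 deg C 5% CO2, luciferase detection reagent, 12 min RT, luminescence. Inhibition = undesired.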
GLP-1R inv ag – inverse agonists of human GLP-1 receptor. Potency, µM (doses to about 38.3 µM), usual class: inhibitors. 410,000 tested, 1.6% active. HEK293 GLP-1R CRE-luciferase, luminescence, 24 h; GLP-1R form is constitutively active. P43220. AID 624417; further: nearly all actives have a fitted effect of over 55% in size
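Constitutively active GLP-1R drives a cAMP-responsive luciferase in stably transfected HEK293 cells; test compounds are added after overnight (12 h) attachment and left 24 hr, and signal loss in luminescence marks inhibition.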
Numbers stand for hits; – = inactive; ? = inconclusive; · = not tested or not shown; [ ] = another dose, or the depositor's remark. Unless noted, the call rests on the fitted dose curve; in most records, active means well fitted curve in the direction sought with a large enough effect; inconclusive means small, poorly fitted or top-dose-only effect, or another doubt; inactive means no such curve, though single readings can be large; an effect the other way counts as inactive or inconclusive.

SMILES	Pin1 inh	GLP-1R agonist	PGK inhibitor	Tb PFK inh	GLP1R cytotox	GLP-1R inv ag
O=C(Nc1ccc(O)c2ncccc12)c1ccccc1F	–	·	·	·	·	·
OCc1ccc(O)c2ncccc12	?	–	–	–	?	10µM
CCOC(=O)C1=CN(Cc2cccc(F)c2)S(=O)(=O)NC1c1ccc(F)c(Cl)c1 (stereo not given)	–	–	–	–	–	?
CNC(=O)c1nnsc1S(=O)(=O)c1ccc(Cl)cc1	–	–	–	?	?	4.5µM
COc1cc2c(cc1NC(=O)Nc1ccc(C)cc1)oc1ccccc12	–	–	–	–	–	1.8µM
Cc1cccc2sc(N(CCCN(C)C)C(=O)CCc3ccccc3)nc12	–	–	–	–	?	2.82µM
CCC(=O)C1=C(c2cccc([N+](=O)[O-])c2)N(C(=O)CC)n2c(nnc2C2CCCCC2)S1	–	·	–	·	–	–
CN(C)CCCNc1nc(N)c([N+](=O)[O-])c(NC2CCCCC2)n1	–	–	–	–	–	13µM
CCCNC(=S)Nc1cc2oc3ccccc3c2cc1OC	–	–	–	–	–	8.9µM
Cc1ccccc1C(NC(=O)C1CCN(Cc2ccc(Oc3ccccc3)cc2)CC1)c1ccsc1 (stereo not given)	·	–	·	·	–	?
NCC1CCC(N)C(O[C@@H]2C(O)[C@H](O[C@H]3OC(CO)C(O)C(N)C3O)[C@@H](N)C[C@H]2N)O1 (stereo not given in full)	·	–	·	·	·	·
O=C(NC1CCN(Cc2ccccc2)CC1)c1cccc(NS(=O)(=O)c2ccc(Br)cc2)c1	–	–	–	·	–	11µM
COc1ccc(CNCCSc2nnnn2-c2ccccc2)c(OC)c1	–	·	–	·	–	?
CCc1cccc(NC(c2nnc(-c3ccccc3)o2)c2ccc(F)cc2Cl)c1 (stereo not given)	–	·	–	·	–	6.3µM
OC[C@@H](O)[C@H](O)C(/C=N/Nc1ccccc1)=N\Nc1ccccc1	–	–	–	–	?	2.5µM
COc1ccc2ncnc(NCC3CCCO3)c2c1-c1ccc2c(c1)OCO2 (stereo not given)	–	·	·	·	·	·
CC(NCCCOc1cccc2ccccc12)c1ccccc1 (stereo not given)	–	–	–	–	?	8.91µM
Cc1ccc(-c2noc(CNC(=O)c3ccc(Br)o3)n2)cc1	–	·	–	·	–	–
O=C1C(Nc2ccccc2)=C(N2CCCCC2)C(=O)c2ccccc21	–	–	–	–	–	?
Clc1cccc(NCc2nnc(SCc3ccccc3Cl)o2)c1	–	–	–	–	–	–
C=C(C)C(=O)Nc1cccc(C2=NOC3(C2)C[C@@H](C(N)=O)N(C(=O)c2cc([N+](=O)[O-])cc([N+](=O)[O-])c2C)C3)c1 (stereo not given in full)	?	–	11µM	?	–	–
NC(=O)c1cccc(-c2ccnc3c2CC(C(=O)NCc2ccccc2)O3)c1 (stereo not given)	·	–	·	·	–	5µM
CCCc1ccc(S(=O)(=O)N2CCN(C(C)C(=O)NCc3ccc(OC)cc3)CC2)cc1 (stereo not given)	?	–	–	–	–	10µM
COc1cccc(C)c1NC(=O)C(OC(=O)CNC(=O)c1ccccc1)c1ccccc1 (stereo not given)	–	·	·	·	·	·
O[C@@H]1CN(CC2CCCCC2)[C@@H](c2ccccc2)C[C@H]1n1cc(C2CC2)nn1	·	–	–	·	–	–
SMILES	Pin1 inh	GLP-1R agonist	PGK inhibitor	Tb PFK inh	GLP1R cytotox	GLP-1R inv ag
CC1CCc2c(nc3sc4c(c3c2N)CCCC4)C1 (stereo not given)	–	–	–	–	?	5.6µM
COc1cc(OC)c(NC(c2nnc(-c3ccccc3)o2)c2ccc(F)cc2Cl)cc1Cl (stereo not given)	–	·	–	·	–	?
COc1ccc(OC)c(CNc2ncnc3onc(-c4ccc(Cl)cc4)c23)c1	–	–	–	·	–	–
CC(C)(C)CC(=O)Nc1nnc(C(F)(F)F)s1	–	–	–	–	–	?
NC(=S)N=Nc1c(O)n(Cc2ccc(Br)cc2)c2ccccc12	–	–	–	–	2.51µM	2.51µM
CN(C)CCCNc1oc(/C=C/c2ccc(F)cc2)nc1C#N	–	·	·	·	–	–
Cc1noc(C)c1COc1cccc(C(=O)OCCOc2ccc(F)cc2)c1	?	–	–	–	–	10µM
COc1ccc(OC)c(N(CC(=O)Nc2cccnc2)S(=O)(=O)c2ccc(C)cc2)c1	–	–	–[11.5 µM]	–	–	–
C/C(=N\NC(=S)Nc1c(C)cccc1C)c1cc2ccccc2o1	–	–	–	–	–	?
CC1(C)S[C@@H]2[C@H](NC(=O)[C@H](N)c3ccccc3)C(=O)N2[C@@H]1C(=O)OCOC(=O)[C@@H]1N2C(=O)C[C@@H]2S(O)(O)C1(C)C	·	–	·	·	·	·
Cc1ccc(Cn2ncc3c(N4CCN(c5ccccc5C)CC4)ncnc32)cc1	–	–	–	–	–	3.5µM
O=C(CC(=O)Nc1ccccc1F)Nc1ccccc1F	–	–	–	–	–	–
CCc1c(C2(O)CCCCC2)[nH]c2c(C(=O)OC)cc(Cl)cc12	–	–	–	–	–	?
CC(C)NC(=O)c1ccc(Cn2c(=O)c3cccn3c3cccnc32)cc1	–	·	–	·	–	–
COc1ccc(C(CNC(=O)COc2ccc(Br)cc2F)N2CCCC2)cc1 (stereo not given)	–	–	–	–	–	12.6µM
CCOC(=O)c1c(C)[nH]c(C)c1S(=O)(=O)N1CCCC(C(=O)N2CCN(c3ccccc3)CC2)C1 (stereo not given)	–	·	–	·	–	–
CCCN(CCC)c1nc(-c2ccccc2F)nc2ccccc12	–	·	–	·	–	–
Cc1ccc(C)c(N2CCN(CCCNC(=O)Cn3cccc3C(=O)c3ccccc3)CC2)c1	–	–	–	–	–	5.01µM
CCOC(=O)c1c(NC(=S)N2CCN(C)CC2)sc(C)c1-c1ccccc1	–	–	–	–	?	1.8µM
COc1ccc(NS(=O)(=O)c2cc3c(cc2C)N(C)CCO3)cc1	–	–	–	–	–	?
COc1cccc(-n2c(=O)c3c(C)c(C)sc3n(CC(=O)NCc3ccccc3)c2=O)c1	–	·	·	·	–	–
CCCCCNC(=O)c1cccc(S(=O)(=O)N2CC3(C)CC2CC(C)(C)C3)c1 (stereo not given)	–	–	–	–	–	6.31µM
O=C(O)c1cccc(-n2cccc2/C=C2/NC(=O)N(c3ccc(Cl)cc3)C2=O)c1	·	–	3.2µM	?	–	–
Cc1ccc(CCNC(=O)c2cc3n(n2)CCCN(Cc2ccc(C)cc2)C3=O)cc1	–	·	–	·	–	–
O=C(C=C(C(=O)c1ccccc1)c1ccccc1)c1ccccc1	–	–	–	·	–	8.9µM
CNC(=O)C1CCN(c2nc(-c3ccc(Br)cc3)cs2)CC1	–	·	·	·	·	·
Cc1cccc(-c2noc(CN(C3CCCCC3)S(=O)(=O)c3ccc(F)cc3)n2)c1	–	·	–	·	–	–
